Assay results: PubChem BioAssay (NCI)
The panel holds about 83,000 compounds, 20% with a hit somewhere; the sample as a whole holds those more often.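 Single-concentration screen, 48 h exposure, 96-well plates. Endpoint: percent growth. Below 10 = active.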 Unmarked numbers belong to inactive results. The source made the active and inactive calls.

Assays:
Assay in all cases: NCI-60 one-dose screen, 48 h (100 = growth as untreated, 0 = no growth, -100 = all killed)
Conditions in all cases: 10 µM unless noted
NCI-H23 lung = system: NCI-H23 lung
NCI-H226 lung = system: NCI-H226 lung
NCI-H322M lung = system: NCI-H322M lung
HOP-62 NSCLC = system: HOP-62 NSCLC
NCI-H460 lung = system: NCI-H460 lung
HOP-92 NSCLC = system: HOP-92 NSCLC
NCI-H522 lung = system: NCI-H522 lung
A549/ATCC NSCLC = system: A549/ATCC NSCLC
786-0 renal = system: 786-0 renal
COLO 205 colon = system: COLO 205 colon

Compound | growth (NCI-H23 lung) | growth (NCI-H226 lung) | growth (NCI-H322M lung) | growth (HOP-62 NSCLC) | growth (NCI-H460 lung) | growth (HOP-92 NSCLC) | growth (NCI-H522 lung) | growth (A549/ATCC NSCLC) | growth (786-0 renal) | growth (COLO 205 colon)
Nc1nc(Nc2ccc(OCc3cccc(F)c3)cc2)c2c(n1)[nH]c1ccc(O)cc12 | 6.71% (active) | -56.2% (active) | 3.43% (active) | -17% (active) | -49.2% (active) | -31.3% (active) | -76.2% (active) | -27.1% (active) | -96.6% (active) | -77.5% (active)
CC1(C)N=C(N)N=C(N)N1c1ccc(F)c(C(F)(F)F)c1 | 29.4% | 54.1% | 51.9% | 21.7% | 21.6% | 45.4% | -8.07% (active) | 9.86% (active) | -4.42% (active) | 79.8%
COC(=O)CCCNS(=O)(=O)c1cc(C(=O)Nc2ccc(NC(=O)c3cc(S(=O)(=O)NCCCC(=O)OC)c(O)c(O)c3O)cc2)c(O)c(O)c1O | 92.4% | 98.4% | 89.4% | 98.5% | 97.3% | 115% | 86.1% | 83.2% | 112% | 114%
COc1cc(NC(=O)C#Cc2ccccc2)c(OC)cc1Cl | 57.8% | 64.7% | 93.2% | 77.6% | 17.8% | 78.5% | 39.2% | 59.5% | 35.1% | 64.6%
CN(C)CC/C=C1\c2ccccc2Sc2ccc(Cl)cc21 | 80% | 102% | 72.1% | 75.6% | 77.2% | 36.7% | 67.5% | 74.9% | 58.2% | -40.1% (active)
c1ccc([Se]CCCN2CCN(CCC[Se]c3ccccc3)CC2)cc1 | 106% | 116% | 121% | 94.5% | 103% | 87.3% | 119% | 108% | 96.4% | 135%
C=C(C)[C@@H]1C/C=C(\COC(=O)[C@H](OC(C)=O)C(NC(=O)c2ccccc2)c2ccccc2)CC[C@H]2O[C@]2(C)CC/C=C(\C)CC1 (stereo not given in full) | 73.7% [5 µM] | 81% [5 µM] | 71.6% [5 µM] | 75.3% [5 µM] | 64.2% [5 µM] | 13.3% [5 µM] | 57.3% [5 µM] | 73.1% [5 µM] | 65.7% [5 µM] | 92% [5 µM]
CCC1S/C(=N\N=C(/C)c2ccco2)N(c2ccccc2)C1=O (stereo not given) | 98.8% | 122% | 66.8% | 106% | 93.8% | 40.6% | 74.7% | 104% | 96.9% | 117%
CC(C)(C)C(=O)/C=c1/[nH]c(=O)/c(=C/c2ccccc2O)s1 | 73.1% | 76.4% | 71.7% | 46% | 23.8% | 80.4% | 26.8% | 44.2% | 87.3% | 89.1%
c1ccc(CNCCN(CCNCc2ccccn2)Cc2ccc3ccccc3c2)nc1 | 21.5% | -17.9% (active) | 12.2% | -17.4% (active) | -7.2% (active) | -7.66% (active) | 14.1% | -14.5% (active) | -46.4% (active) | -5.97% (active)
O=C(Cn1c2ccccc2c2ccncc21)N/N=C/c1c[nH]c2ccccc12 | 48.3% | 73.3% | 72.8% | 55.5% | 1.47% (active) | 61.2% | 58.8% | 25.2% | 44% | 88.2%
